Experimental data as given in PubChem BioAssay (NCI).
The panel holds about 79,000 compounds, 15% with a hit somewhere; the sample as a whole holds those more often. The source made the active and inactive calls. No stated cut-off is given here; in the data, active means growth inhibition above about 70%; inactive means the rest.

Experiments:
[1] = NCI Yeast Anticancer Drug Screen. Data for the rad52 strain (AID 147);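 further: 0% = growth of vehicle-treated control cultures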; settings: S. cerevisiae rad52 mutant growth inhibition, stronger effect = higher value
Method in brief: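 DNA repair-defective yeast; compound exposure; growth scored against vehicle controls.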

[2] = NCI Yeast Anticancer Drug Screen. Data for the wt1 strain (AID 149);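 further: 0% = growth of vehicle-treated wt1 cultures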; settings: S. cerevisiae wt1 strain (SPY 50644) growth inhibition, stronger effect = higher value
Method in brief: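 wt1 yeast, compound-treated; % growth inhibition vs vehicle control.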

[3] = NCI Yeast Anticancer Drug Screen. Data for the rad50EPP+ strain (AID 151);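 further: 0% = growth of vehicle-treated control cultures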; settings: S. cerevisiae rad50 mutant strain, stronger effect = higher value
Method in brief: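 rad50EPP+ yeast treated with test compounds. Readout: growth vs vehicle control.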

[4] = NCI Yeast Anticancer Drug Screen. Data for the mgt1 strain (AID 153); settings: S. cerevisiae mgt1 mutant growth inhibition, stronger effect = higher value
Method in brief: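 Growth inhibition relative to vehicle controls was scored for the mgt1 yeast strain after compound exposure.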

[5] = NCI Yeast Anticancer Drug Screen. Data for the rad50 strain (AID 155);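 further: 0% = growth of vehicle-only cultures of the same strain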; settings: S. cerevisiae rad50 strain growth inhibition, stronger effect = higher value
Method in brief: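 Genetically altered yeast (DNA repair pathway); compound treatment; growth inhibition vs vehicle ctrl.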

[6] = NCI Yeast Anticancer Drug Screen. Data for the mec2-1 strain (AID 157); settings: S. cerevisiae mec2-1 strain, stronger effect = higher value
Method in brief: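 Growth inhibition is read against vehicle-treated controls after compound exposure of the mec2-1 yeast strain, which is defective in DNA damage repair or cell cycle control.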

[7] = NCI Yeast Anticancer Drug Screen. Data for the rad14 strain (AID 159);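 further: 0% = growth of vehicle-treated control cultures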; settings: S. cerevisiae rad14 strain growth inhibition, stronger effect = higher value
Method in brief: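 Test compounds were applied to a repair-deficient yeast strain. Its growth was then compared with that of cultures given vehicle alone, and inhibition was expressed relative to those controls.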

[8] = NCI Yeast Anticancer Drug Screen. Data for the sgs1 mgt1 strain (AID 161);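 further: 0% = growth of cultures given vehicle only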; settings: S. cerevisiae sgs1 mgt1 strain, stronger effect = higher value
Method in brief: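 Growth of a repair-deficient yeast mutant was monitored after compound treatment and expressed as inhibition relative to vehicle-treated cultures.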

[9] = NCI Yeast Anticancer Drug Screen. Data for the CLN2oe strain (AID 163);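 further: 0% = growth of vehicle-only control cultures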; settings: S. cerevisiae CLN2oe strain, stronger effect = higher value
Method in brief: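 Compound-treated yeast; growth vs vehicle ctrl = % inhibition. Genetically altered strain (cell-cycle control).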

[10] = NCI Yeast Anticancer Drug Screen. Data for the cln2 rad14 strain (AID 165);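 further: 0% = growth equal to vehicle treated cultures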; settings: S. cerevisiae cln2 rad14 strain, stronger effect = higher value
Method in brief: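 Growth inhibition, relative to vehicle-treated controls, is the read-out. The test organism is a yeast strain with defined genetic alterations, cln2 rad14.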

[11] = NCI Yeast Anticancer Drug Screen. Data for the bub3 strain (AID 167); settings: S. cerevisiae bub3 mutant strain, stronger effect = higher value
Method in brief: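 Yeast carrying a defined mutation is treated with each compound, and growth is compared with that of vehicle-exposed cells to give inhibition.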

[12] = NCI Yeast Anticancer Drug Screen. Data for the wt2 strain (AID 169);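 further: 0% = growth of vehicle-treated yeast cultures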; settings: S. cerevisiae wt2 strain growth inhibition, stronger effect = higher value
Method in brief: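 Compound exposure of yeast; growth compared with vehicle controls; inhibition reported.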

[13] = NCI Yeast Anticancer Drug Screen. Data for the mlh1 strain (AID 171);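 further: 0% = growth of vehicle-treated control cultures of the same strain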; settings: S. cerevisiae mlh1 strain growth inhibition, stronger effect = higher value
Method in brief: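 Compounds are applied to a genetically altered yeast strain, and its growth is compared with that of vehicle-treated cultures to give percent inhibition.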

[14] = NCI Yeast Anticancer Drug Screen. Data for the sgs1 strain (AID 173);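 further: 0% = growth of vehicle-only control cultures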; settings: S. cerevisiae sgs1 mutant, stronger effect = higher value
Method in brief: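 Compounds applied to genetically altered yeast; growth compared with vehicle-treated cultures to give % inhibition.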

[15] = NCI Yeast Anticancer Drug Screen. Data for the mlh1 rad18 strain (AID 175); settings: S. cerevisiae mlh1 rad18 strain growth inhibition, stronger effect = higher value
Method in brief: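 Cells of a genetically altered yeast strain, deficient in DNA damage repair, were treated with compound. Their growth was then compared with that of vehicle-treated cultures to give inhibition.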

[16] = NCI Yeast Anticancer Drug Screen. Data for the rad18 strain (AID 177); settings: S. cerevisiae rad18 mutant growth inhibition, stronger effect = higher value
Method in brief: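 Compounds are applied to a repair-deficient yeast strain, and growth is compared with that of vehicle-treated cultures to give percent inhibition.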

[17] = at 5.0 µM (retest, dose inferred, filed as 0.5)
[18] = at 50.0 µM (retest, dose inferred, filed as 5.0)

Measured: growth inhibition

O=C(O)C1OC1(c1cccc(Cl)c1)c1ccccc1Cl (stereo unspecified)
inactive: [1]; at 1.2 µM -9% | [1]; at 3.7 µM -8% | [1]; at 11.0 µM 13% | [1]; at 33.0 µM 56% | [2]; at 1.2 µM -18% | [2]; at 3.7 µM -15% | [2]; at 11.0 µM -15% | [2]; at 33.0 µM 41% | [3]; at 1.2 µM 0% | [3]; at 3.7 µM 9% | [3]; at 11.0 µM 12% | [3]; at 33.0 µM 25% | [3]; at 100.0 µM 36% | [4]; at 1.2 µM 17% | [4]; at 3.7 µM 16% | [4]; at 11.0 µM 28% | [4]; at 33.0 µM 67% | [5]; at 1.2 µM 1% | [5]; at 3.7 µM 7% | [5]; [17] 43% | [5]; at 11.0 µM 12% | [5]; at 33.0 µM 48% | [5]; [18] 59% | [6]; at 1.2 µM -6% | [6]; at 3.7 µM -13% | [6]; [17] 57% | [6]; at 11.0 µM 2% | [6]; at 33.0 µM 58% | [6]; [18] 61% | [7]; at 1.2 µM -19% | [7]; at 3.7 µM -12% | [7]; at 11.0 µM -11% | [8]; [17] -12% | [9]; at 1.2 µM 15% | [9]; at 3.7 µM 16% | [9]; at 11.0 µM 13% | [9]; at 33.0 µM 39% | [10]; [17] 54% | [11]; at 1.2 µM 0% | [11]; at 3.7 µM -5% | [11]; [17] 30% | [11]; at 11.0 µM 9% | [12]; at 1.2 µM -35% | [12]; at 3.7 µM -20% | [12]; at 11.0 µM -18% | [12]; at 33.0 µM 26% | [13]; at 1.2 µM -26% | [13]; at 3.7 µM -25% | [13]; at 11.0 µM -10% | [13]; at 33.0 µM 37% | [14]; at 1.2 µM -13% | [14]; at 3.7 µM -5% | [14]; at 11.0 µM 1% | [14]; at 33.0 µM 51% | [15]; [17] 47% | [15]; [18] 53% | [16]; at 1.2 µM -6% | [16]; at 3.7 µM -16% | [16]; at 11.0 µM 3% | [16]; at 33.0 µM 57%
active: [1]; at 100.0 µM 91% | [2]; at 100.0 µM 93% | [4]; at 100.0 µM 95% | [5]; at 50.0 µM 90.1% | [5]; at 100.0 µM 88% | [6]; at 50.0 µM 92% | [6]; at 100.0 µM 94% | [7]; at 33.0 µM 75% | [7]; at 100.0 µM 91% | [8]; [18] 93% | [8]; at 50.0 µM 93.1% | [9]; at 100.0 µM 93% | [10]; [18] 96% | [10]; at 50.0 µM 90.7% | [11]; at 33.0 µM 70% | [11]; [18] 95% | [11]; at 50.0 µM 89.9% | [11]; at 100.0 µM 92% | [12]; at 100.0 µM 93% | [13]; at 100.0 µM 90% | [14]; at 100.0 µM 90% | [15]; at 50.0 µM 90.5% | [16]; at 100.0 µM 90%

O=C(O)c1ccccc1-c1ccccc1C(=O)Nc1ccc2c(c1)Cc1ccccc1-2
inactive: [1]; at 1.2 µM 2% | [1]; at 3.7 µM 5% | [1]; at 11.0 µM 12% | [1]; at 33.0 µM 51% | [2]; at 1.2 µM 5% | [2]; at 3.7 µM 7% | [2]; at 11.0 µM 16% | [2]; at 33.0 µM 47% | [3]; at 1.2 µM -2% | [3]; at 3.7 µM 2% | [3]; at 11.0 µM 3% | [3]; at 33.0 µM 10% | [3]; at 100.0 µM 25% | [4]; at 1.2 µM 5% | [4]; at 3.7 µM 7% | [4]; at 11.0 µM 19% | [4]; at 33.0 µM 65% | [5]; at 1.2 µM 6% | [5]; at 3.7 µM 6% | [5]; [17] 0% | [5]; at 11.0 µM 23% | [5]; at 33.0 µM 49% | [5]; [18] 37% | [6]; at 1.2 µM 8% | [6]; at 3.7 µM 14% | [6]; [17] 4% | [6]; at 11.0 µM 22% | [6]; at 33.0 µM 64% | [6]; [18] 23% | [7]; at 1.2 µM 7% | [7]; at 3.7 µM 9% | [7]; at 11.0 µM 21% | [8]; [17] -7% | [8]; [18] 17% | [8]; at 50.0 µM 62.6% | [9]; at 1.2 µM 7% | [9]; at 3.7 µM 10% | [9]; at 11.0 µM 20% | [9]; at 33.0 µM 64% | [10]; [17] -27% | [10]; [18] 46% | [11]; at 1.2 µM 4% | [11]; at 3.7 µM 7% | [11]; [17] -24% | [11]; at 11.0 µM 27% | [11]; at 33.0 µM 67% | [11]; [18] 22% | [12]; at 1.2 µM 3% | [12]; at 3.7 µM 7% | [12]; at 11.0 µM 16% | [12]; at 33.0 µM 59% | [13]; at 1.2 µM 7% | [13]; at 3.7 µM 12% | [13]; at 11.0 µM 22% | [13]; at 33.0 µM 51% | [14]; at 1.2 µM 1% | [14]; at 3.7 µM 6% | [14]; at 11.0 µM 17% | [14]; at 33.0 µM 59% | [15]; [17] 6% | [15]; [18] 54% | [16]; at 1.2 µM 4% | [16]; at 3.7 µM 7% | [16]; at 11.0 µM 17% | [16]; at 33.0 µM 49%
active: [1]; at 100.0 µM 90% | [2]; at 100.0 µM 90% | [4]; at 100.0 µM 98% | [5]; at 50.0 µM 71.2% | [5]; at 100.0 µM 88% | [6]; at 50.0 µM 73.5% | [6]; at 100.0 µM 99% | [7]; at 33.0 µM 71% | [7]; at 100.0 µM 97% | [9]; at 100.0 µM 98% | [10]; at 50.0 µM 92.3% | [11]; at 50.0 µM 83.2% | [11]; at 100.0 µM 96% | [12]; at 100.0 µM 96% | [13]; at 100.0 µM 97% | [14]; at 100.0 µM 94% | [15]; at 50.0 µM 76.5% | [16]; at 100.0 µM 90%
